# Several values for one entry are separate records, joined by “and”; a condition that tells them apart may be missing. Identical values can stand only once. Inconclusive results are not listed. A call without a number means that no potency is given here. Some structures have more than one record in an assay (separate samples or runs), and their calls can disagree. Activity calls are given as the source filed them. Calls come from the whole dose curve; as a rule, active = well fitted curve in the direction sought with a large enough effect in the repeat runs; inconclusive = weak or mixed curves; inactive = no such curve, though single readings can be large; an effect the other way counts as inactive or inconclusive.
# Columns and labels:
# [1] = qHTS assay to identify small molecule antagonists of the estrogen related receptor (ERR) signaling pathway from Tox21 library (AID 1224848); note: nearly all actives have a fitted effect of over 50% in size; note: potency is the fitted concentration of half-maximal effect
# Method in brief: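 Cells: ERR line, 2,000/well; 6 h preincubation 37 C/5% CO2. Cpd in DMSO via pin tool; 18 h, 37 C. ONE-Glo, 30 min RT, luminescence.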
# [2] = qHTS RealTime-Glo MT Cell Viability Assay in HepG2 cells - 24 hour (AID 1224867); note: nearly all actives have a fitted effect of over 50% in size
# Method in brief: (§1)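 HepG2 cells were seeded at 600 cells/well together with NanoLuc luciferase and a cell-permeant prosubstrate, preincubated 5 h at 37 C/5% CO2, then pin-dosed with compounds in DMSO. Nonlytic luminescence from viable cells was read at each time point.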
# [3] = qHTS RealTime-Glo MT Cell Viability Assay in HEK293 cells - 32 hour (AID 1224868); note: nearly all actives have a fitted effect of over 50% in size; note: potency is the fitted concentration of half-maximal effect
# Method in brief: (§2)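 HEK293 cells were seeded at 600 cells/well together with NanoLuc luciferase and cell-permeant prosubstrate, preincubated 5 h at 37 C/5% CO2, then given compound in DMSO by pintool. Luminescence from viable-cell prosubstrate reduction was read repeatedly over 40 h.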
# [4] = A CellTox Green Cytotoxicity Assay to monitor cytotoxicity in HEK293 cells - 0 hour (AID 1224869); note: nearly all actives have a fitted effect of over 50% in size
# Method in brief: (§3)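 Nonlytic real-time cytotoxicity: HEK293 + CellTox Green reagent plated, 5 h preincubation, pintool compound addition (23 nL in DMSO), 37 C for 40 h, fluorescence measured at successive time points.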
# [5] = qHTS RealTime-Glo MT Cell Viability Assay in HepG2 cells - 40 hour (AID 1224870); note: nearly all actives have a fitted effect of over 50% in size
# Method in brief: (§4)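 HepG2 cells mixed with RealTime-Glo MT reagents (NanoLuc plus cell-permeant prosubstrate) were seeded at 600 cells/well, incubated 5 h at 37 C/5% CO2, then pinned with compounds in DMSO; nonlytic luminescence tracked viability during 40 h treatment.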
# [6] = A CellTox Green Cytotoxicity Assay to monitor cytotoxicity in HEK293 cells - 40 hour (AID 1224871); note: nearly all actives have a fitted effect of over 45% in size
# Method in brief: as §3
# [7] = qHTS RealTime-Glo MT Cell Viability Assay in HepG2 cells - 8 hour (AID 1224873); note: nearly all actives have a fitted effect of over 55% in size
# Method in brief: as §4
# [8] = qHTS RealTime-Glo MT Cell Viability Assay in HEK293 cells - 40 hour (AID 1224874); settings: RealTime-Glo luminescence; max response: stronger effect = lower value; note: nearly all actives have a fitted effect of over 50% in size; note: potency is the fitted concentration of half-maximal effect
# Method in brief: (§5)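 Cells were seeded together with NanoLuc luciferase and a prosubstrate that viable cells reduce to a luciferase substrate. After a 5 h incubation at 37 C/5% CO2, compounds were added and luminescence was measured repeatedly during 40 h of treatment.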
# [9] = A CellTox Green Cytotoxicity Assay to monitor cytotoxicity in HepG2 cells - 16 hour (AID 1224876); note: nearly all actives have a fitted effect of over 45% in size; note: potency is the fitted concentration of half-maximal effect
# Method in brief: (§6)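 Read-out is fluorescence of a cyanine dye excluded from live cells that stains DNA of dead HepG2 cells, with signal proportional to cytotoxicity. Plates were read at 0, 8, 16, 24, 32 and 40 h after compound addition.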
# [10] = qHTS RealTime-Glo MT Cell Viability Assay in HepG2 cells - 32 hour (AID 1224877); note: nearly all actives have a fitted effect of over 55% in size
# Method in brief: as §1
# [11] = A CellTox Green Cytotoxicity Assay to monitor cytotoxicity in HepG2 cells - 24 hour (AID 1224878); note: nearly all actives have a fitted effect of over 45% in size; note: potency is the fitted concentration of half-maximal effect
# Method in brief: as §6
# [12] = A CellTox Green Cytotoxicity Assay to monitor cytotoxicity in HepG2 cells - 40 hour (AID 1224879); note: nearly all actives have a fitted effect of over 40% in size; note: potency is the fitted concentration of half-maximal effect
# Method in brief: as §6
# [13] = qHTS RealTime-Glo MT Cell Viability Assay in HEK293 cells - 0 hour (AID 1224880); note: top concentration of the series differs between compounds; nearly all actives have a fitted effect of over 45% in size
# Method in brief: as §5
# [14] = A CellTox Green Cytotoxicity Assay to monitor cytotoxicity in HEK293 cells - 32 hour (AID 1224881); note: nearly all actives have a fitted effect of over 40% in size; note: potency is the fitted concentration of half-maximal effect
# Method in brief: as §3
# [15] = A CellTox Green Cytotoxicity Assay to monitor cytotoxicity in HepG2 cells - 0 hour (AID 1224882); note: nearly all actives have a fitted effect of over 35% in size
# Method in brief: as §6
# [16] = A CellTox Green Cytotoxicity Assay to monitor cytotoxicity in HepG2 cells - 32 hour (AID 1224883); note: nearly all actives have a fitted effect of over 50% in size; note: potency is the fitted concentration of half-maximal effect
# Method in brief: as §6
# [17] = A CellTox Green Cytotoxicity Assay to monitor cytotoxicity in HEK293 cells - 8 hour (AID 1224884); note: nearly all actives have a fitted effect of over 35% in size
# Method in brief: as §3
# [18] = qHTS RealTime-Glo MT Cell Viability Assay in HEK293 cells - 16 hour (AID 1224872); note: nearly all actives have a fitted effect of over 50% in size; note: potency is the fitted concentration of half-maximal effect
# Method in brief: as §2
# [19] = A CellTox Green Cytotoxicity Assay to monitor cytotoxicity in HEK293 cells - 24 hour (AID 1224875)
# Method in brief: as §3
Compound,Potency [1],outcome [2],Potency [3],outcome [4],outcome [5],Potency [6],outcome [7],Potency [8],Potency [9],outcome [10],Potency [11],Potency [12],Potency [13],Potency [14],outcome [15],Potency [16],outcome [17],Potency [18],max response [8],Potency [19]
O=P(OC(CCl)CCl)(OC(CCl)CCl)OC(CCl)CCl,48.3 µM (active) and 54.5 µM (active),inactive,24.4 µM (active) and 49 µM (active),inactive,inactive,inactive,inactive,21.8 µM (active) and 49 µM (active),inactive,inactive,inactive,inactive,inactive,inactive,inactive,inactive,inactive,–,–,–
CCCCC(CC)COC(=O)CS (centres undefined),inactive,inactive,–,inactive,inactive,inactive,inactive,19.5 µM (active),inactive,inactive,inactive,inactive,inactive,inactive,inactive,inactive,inactive,inactive,6.5% (inactive),inactive
CCCCCCCCCCCCc1ccccc1,inactive,inactive,–,inactive,inactive,inactive,inactive,–,inactive,inactive,inactive,inactive,inactive,inactive,inactive,inactive,inactive,inactive,7.72% (inactive) and -4.38% (inactive),inactive
CCC(O)OC(O)CC (centres undefined),inactive,inactive,inactive,inactive,inactive,inactive,inactive,–,–,inactive,inactive,inactive,inactive,inactive,inactive,inactive,inactive,inactive,5.86% (inactive) and 8.63% (inactive),–
O=c1[nH]nnc2ccccc12,inactive,inactive,–,inactive,inactive,–,inactive,–,inactive,inactive,inactive,inactive,inactive,inactive,inactive,inactive,inactive,inactive,2.18% (inactive) and -25.5% (inactive),inactive
CN(C)CCOCCN(C)C,inactive,inactive,inactive,inactive,inactive,–,inactive,–,inactive and 43.6 µM (active),inactive,inactive and 49 µM (active),inactive and 49 µM (active),inactive,inactive and 49 µM (active),inactive,inactive and 49 µM (active),inactive,inactive,0.168% (inactive) and 5.1% (inactive),–
OCCOCCOCCO,inactive,inactive,inactive,inactive,inactive,–,inactive,–,–,inactive,inactive,inactive,inactive,inactive,inactive,inactive,inactive,inactive,-0.565% (inactive) and 3.8% (inactive),inactive
COCCCOc1ccnc(CS(=O)c2nc3ccccc3[nH]2)c1C (centres undefined),inactive,inactive,–,inactive,inactive,–,inactive,9.74 µM (active),inactive,inactive,inactive,inactive,inactive,inactive,inactive,inactive,inactive,10.9 µM (active) and inactive,-13.3% (inactive),inactive
CSCCC=O,inactive,inactive,inactive,inactive,inactive,inactive,inactive,–,inactive,inactive,inactive,inactive,inactive,inactive,inactive,inactive,inactive,inactive,4.41% (inactive) and 31% (inactive),inactive
N[C@@H](Cc1cc(I)c(Oc2cc(I)c(O)c(I)c2)c(I)c1)C(=O)O,inactive,inactive,–,inactive,inactive,inactive,inactive,–,inactive,inactive,inactive,inactive,inactive,inactive,inactive,inactive,inactive,inactive,12.3% (inactive) and 0.808% (inactive),inactive
O=C(O)CCCC[C@@H]1SC[C@@H]2NC(=O)N[C@@H]21,inactive,inactive,inactive,inactive,inactive,–,inactive,–,inactive,inactive,inactive,inactive,inactive,inactive,inactive,inactive,inactive,inactive,6.98% (inactive) and 0.709% (inactive),–

# Reference: PubChem BioAssay (Tox21)
